Results as given in ChEMBL document CHEMBL3988442, “University of Dundee, Small-Polar-MMV Screening Library” (2021).
About 13,000 (27%) of roughly 48,000 compounds showed an effect of 50% or more. The list shows a part of the results.

Test system: Wolbachia pipientis
Assay: Anti-Wolbachia Cell-Based Screen
Format: functional
Set-up: scale not given: in the data most compounds retested in dose-response had high values
Details: 5 µM

| Structure (SMILES) | Percent Effect [%] |
| --- | --- |
| Cc1cccc(C(=O)NC(C(=O)NCc2ccc(O)nc2)C(C)C)c1 (stereo unspecified) | 103 |
| CC(C)(C)c1nc2cc(NC(=O)Cn3ccc(=O)[nH]c3=O)ccc2o1 | -2.056 |
| CN(C)C(=O)c1nc2c(s1)CCN(C(=O)c1ccc(Cl)cc1)CC2 | -17.04 |
| Cc1nc(C)c(C(=O)N(C)Cc2cnn(C)c2)s1 | -4.031 |
| c1csc(-c2nc(CN3CCn4c(nnc4C4CC4)C3)co2)c1 | -3.067 |
| Cc1cn[nH]c1C1CCCN1Cc1ccc(F)c(F)c1 (stereo unspecified) | 102.9 |
| Cc1c[nH]c(CN(C)C(=O)c2cccc(CCC(C)(C)O)c2)n1 | -0.9219 |
| CC(NC(=O)N1CCC2(C1)OCCO2)c1cccc(Cl)c1 (stereo unspecified) | -15.89 |
| Cc1nn(C)c(C)c1C1COCCN1C(=O)c1ccc(Cl)o1 (stereo unspecified) | 70.94 |
| CCc1nc(CN(C)C(=O)CSC)no1 | 99.89 |
| CN1CCOC(C(=O)Nc2ccc3c(c2)nc(C2CC2)n3C)C1 (stereo unspecified) | -8.812 |
| COc1cc(N2CCC3(CC2)CC(N2CCOCC2)CO3)ncn1 (stereo unspecified) | -10.74 |
| Cc1csc([C@@H]2C[C@H]3CN(c4ncc(F)cn4)C[C@H]3O2)n1.O=C(O)C(F)(F)F | 98.65 |
| CC(C)Nc1ncnc2c1CCN(c1cc(C(F)(F)F)ncn1)CC2 | -0.2205 |
| Cc1ccc(N2CC[C@@H]3[C@@H]2CCN3C(=O)Cc2ccccc2)nn1.O=C(O)C(F)(F)F | 108 |
| Cc1cc(C)cc(OCCC(=O)N2CCOCC2c2ncon2)c1 (stereo unspecified) | -11.58 |
| CCOc1cc(C(=O)N2CCCC(c3noc(C)n3)C2)ccc1OC (stereo unspecified) | 123.2 |
| O=C(NCc1nncn1C1CC1)C1(c2ccc(F)cc2)CCOCC1 | 7.233 |

| Structure (SMILES) | Percent Effect [%] |
| --- | --- |
| NC(=O)[C@H]1CCCN(c2nccc(-c3ccncc3)n2)C1 | 103.3 |
| CN(Cc1cccc2cnccc12)C(=O)CCc1n[nH]c2c1CCCC2 | 113.4 |
| CCOC(=O)CN1CCC2(CCCN(CCOc3ccccc3)C2)C1 (stereo unspecified) | 101.8 |
| Cc1nc2c(c(N3CCCOCC3)n1)CCN(C(=O)N1CCCC1)CC2 | 0.8074 |
| Cc1nnc(NC(=O)NCc2cccnc2N(C)C)s1 | 4.263 |
| CN(C)CCCNC(=O)CNC(=O)N1CCc2c([nH]c3ccccc23)C1 | 22.94 |
| CCc1nc(CC(=O)N2CCCC2Cn2cccn2)cs1 (stereo unspecified) | -8.177 |
| O=C(COc1ccccc1)N(Cc1ccncc1)C1CC1 | -3.212 |
| CN1CCC(NC(=O)Nc2ccc(Cl)c(F)c2)C1=O (stereo unspecified) | 7.915 |
| Cc1cc(NC(=O)NCc2ccc(C)s2)no1 | 3.366 |
| CO[C@H]1CCN(c2ncccn2)[C@H]1Cc1ccccc1 | 1.779 |
| CS(=O)(=O)N1CCCC12CCCN(C(=O)c1ccc3[nH]ccc3c1)C2 (stereo unspecified) | 11.97 |
| O=C(COc1cccc(Br)c1)N1CCOCC1c1ncon1 (stereo unspecified) | -1.613 |
| Cc1ccc(C(CNCc2ccc(C#N)cc2)N2CCOCC2)s1 (stereo unspecified) | 1.867 |
| O=C1CC2(CCN(Cc3ccoc3)CC2)CN1Cc1cc(F)cc(F)c1 | 87.88 |
| Cc1cc(NC(=O)NCCc2cccs2)n(C)n1 | -8.078 |
| CC(C)NC(=O)CS(=O)(=O)Cc1cc(Cl)c2c(c1)OCCO2 | 2.891 |
| CC(C)(C)n1cc(CNC2CCN(C(=O)c3ccoc3)CC2)cn1.Cl | 4.064 |
